Shown are actives, neighbours in structure and some others; about 19% of the full set was active somewhere.
TDP1 cell noCPT – qHTS for Inhibitors of human tyrosyl-DNA phosphodiesterase 1 (TDP1): qHTS in cells in absence of CPT | DT40 Tdp1-/- hTDP1 cells, no CPT, ATP luminescence, 48 h | actives 15% (n = 420,000) | Potency, µM (top dose mostly 46.2 µM), for the others: at the highest dose activity change, negative = growth inhibition, actives largely listed as inhibitors | AID 686978, 2013; further: potency means the concentration at half of the fitted maximal effect; on the % scale 0 is the no-effect control and ±100 the full control effect; nearly all actives have a fitted effect of over 55% in size
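Compound effects on proliferation are scored in DT40 Tdp1-/-;hTDP1 cells in the absence of CPT. ATP levels (CellTiter-Glo luminescence) are recorded after a ≥48 hr, 37 °C incubation.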
IL-1B inflam inh – blocks inflammasome-driven IL-1 beta release. AID 743279. actives 4.7% (n = 360,000). THP-1 LPS/ATP IL-1B secretion, AlphaLISA, 16 h; active compounds read low. activity change, % at 57.5 µM; in the data active means activity change below about -50%; inconclusive means mostly about -30% to -49%; further: on the % scale 0 is the no-effect control and ±100 the full control effect
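Secreted IL-1B measured by AlphaLISA bead assay after 16 h compound exposure of THP-1 cells; compounds (final up to 57.5 uM) added 1 h before LPS (250 ng/mL) and ATP (1.25 mM) stimulation; lower signal means less secretion.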
SW480 rerep – inducers of DNA re-replication in SW480 colon cancer cells | SW480 DNA re-replication, Hoechst DNA content imaging, 48 h | Potency, µM (series often up to 46.1 µM), for the others: at the top dose re-replication activation, usual class: activators | actives 1.8% (n = 340,000) | AID 624297; further: potency means the concentration at half of the fitted maximal effect; % of control where 0% means no effect; nearly all actives have a fitted effect of over 55% in size
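Quantitative HTS format with DMSO vehicle controls; 48 hr drug incubation at 37 C, then 40 min Hoechst staining and scanning imager measurement at 405 nm excitation.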
Chronic BCR inh – chronic active BCR signaling inhibition | ABC-DLBCL IkBa-CBG/CBR reporter, luminescence ratio, 4 h | Potency, µM (doses to about 46.1 µM), without a hit: top-dose activity change, negative = inhibition, most hits filed as inhibitors | actives 0.05% (n = 340,000) | AID 493014; active means well fitted inhibition curve with a large enough effect in the signal ratio, with a control signal flat, not every such curve was filed as active; inconclusive means small, poorly fitted or top-dose-only effect, or effect the other way, or a change in a side signal; the % refers to the signal ratio;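 further: potency means the concentration at half of the fitted maximal effect; plate controls were basal doxycycline-induced cells for no effect and cells given 10 µM MG132 for full effect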
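TMD8 human ABC-DLBCL cells with doxycycline-inducible IκBα–green luciferase fusion and unfused red luciferase, in 0.5% FBS medium; compounds up to 46 uM, 4 h at 37C. Green/red luminescence ratio, filter-overlap corrected, fitted to concentration-response curves.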
MCF10A rereplic – induces DNA re-replication in MCF 10a normal breast cells; Potency, µM (doses to about 46.1 µM), for inactives: top-dose activity, positive = re-replication, usual class: activators; AID 624296; MCF 10A DNA re-replication, Hoechst nuclear intensity, 48 h; actives 2.9% (n = 350,000); further: potency means the concentration at half of the fitted maximal effect; % of control where 0% means no effect; nearly all actives have a fitted effect of over 50% in size
DT40 TDP1 CPT – growth inhibition of DT40 Tdp1-/-;hTDP1 cells with camptothecin (screen for TDP1 inhibitors); Potency, µM (doses to about 46.2 µM), without a hit: top-dose activity change, negative = growth inhibition, hits mostly inhibitors; AID 686979; actives 12% (n = 420,000); chicken DT40 Tdp1-/-;hTDP1 cells + 20 nM CPT, ATP luminescence, 48 h; further: potency means the concentration at half of the fitted maximal effect; on the % scale 0 is the no-effect control and ±100 the full control effect; nearly all actives have a fitted effect of over 55% in size
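Chicken DT40 Tdp1-/- cells stably complemented with human TDP1 were seeded at 400 cells/well in medium containing 20 nM camptothecin, exposed to pin-transferred compounds, and grown at 37 °C for at least 48 hr. Viability was read as ATP luminescence.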
Starred values were filed as active, the others as inactive; ? = inconclusive; / = no result given; [ ] = another dose, or the depositor's remark. Unless noted, the call rests on the fitted dose curve; in most records, active means well fitted curve in the direction sought with a large enough effect; inconclusive means small, poorly fitted or top-dose-only effect, or another doubt; inactive means no such curve, though single readings can be large; an effect the other way counts as inactive or inconclusive.

SMILES | TDP1 cell noCPT | IL-1B inflam inh | SW480 rerep | Chronic BCR inh | MCF10A rereplic | DT40 TDP1 CPT
CCOC(=O)[C@]12CCCC=C1N(Cc1ccco1)C(=O)[C@H](CC(=O)NCCC(C)C)C2 | 16.4µM* | 18.2 | / | / | / | ?
CCc1cccc(CC)c1NC(=O)COC(=O)c1ccccc1-c1nc2ccccc2s1 | 16.4µM* | -13.6 | -31.4% | ? | ? | 20.6µM*
O=C(NN1C(=O)C2C3c4ccccc4C(c4ccccc43)C2C1=O)C1CC1 (centres undefined) | -15.1% | -0.8 | -20.1% | -1.1% | -8.2% | -2.1%
COc1ccc(Cl)cc1C(=O)Nc1cccnc1 | 17.9% | -8.7 | ? | 4.3% | -0.3% | 3.2%
CCSc1nc2c(c(=O)n1Cc1ccccc1)SC(C)C2 (centres undefined) | ? | ? | -17.0% | 9.5% | -0.1% | 11.6µM*
O=C(NCc1ccccc1Cl)c1cnc2sc(N3CCCCC3)nn2c1=O | 9.2µM* | / | / | / | / | 13µM*
COCc1cc(CN2CCCC(C(=O)Nc3ccc(-c4ccco4)cc3)C2)ccc1OC (centres undefined) | ? | -29.8 | 23.1µM* | ? | 1.7% | ?
C=CC[C@@H](CC(=O)N[C@H](CO)Cc1ccccc1)C(=O)N[C@H](COC(=O)[C@@H](CC=C)Cc1ccc(F)cc1)Cc1ccccc1 | 14.6µM* | -1.6 | -4.2% | -0.5% | 1.0% | 23.1µM*
Cc1ccc(S(=O)(=O)NC(C)CCc2ccccc2)cc1 (centres undefined) | -24.9% | 10.6 | -5.9% | -5.5% | 0.7% | ?
Cc1cc(Sc2nnc(N)s2)c2ccccc2n1 | 2.91µM* | -112.6* | -0.4% | ? | ? | 1.84µM*
Cc1[nH]c2ccc(F)cc2c1CCN(Cc1cccnc1)C(=S)Nc1ccccc1 | ? | -11.4 | 5.0% | -11.6% | ? | -18.1%
CC(C)C(N)c1csc(NC(=O)Nc2cccc(C(F)(F)F)c2)n1 (centres undefined) | 14.6µM* | ? | / | / | / | 14.6µM*
C=CCNC(=S)N/N=C(\C)c1cc(OC)c(OC)c(OC)c1 | 2.91µM* | 0.0 | -12.6% | ? | -8.1% | 4.11µM*
Cn1c(=O)cc(SCC(=O)N2CCCC2)c2ccccc21 | -0.1% | 4.1 | -4.6% | -0.6% | 1.7% | 7.1%
O=C(c1ccccc1)C(c1ccccc1)[n+]1csc2ccccc21 (centres undefined) | 11.2µM* | / | / | / | / | ?
CC(C)Cc1cc(C(=O)NCC2Cc3cc(F)cc(-c4ccccn4)c3O2)no1 (centres undefined) | -4.9% | / | / | / | / | 11.1%[9.04 µM]
O=C(CCn1cnc2onc(-c3ccc(F)cc3)c2c1=O)N1CCN(c2ccc(F)cc2)CC1 | 18.4µM* | / | / | / | / | 23.1µM*
COc1ccc(-c2ccccc2NC(=O)C2CCCN(Cc3ccc(C)o3)C2)cc1 (centres undefined) | ? | -7.1 | 13.2% | 17.9% | 19.9% | ?
CCOC(=O)C1CCCN(C(=O)c2ccc3c(c2)sc2nc(-c4cccc(OC)c4)cn23)C1 (centres undefined) | 14.6µM* | / | / | / | / | 18.4µM*
NC(=O)c1c(NC(=O)C2c3ccccc3Oc3ccccc32)sc2c1CCCCC2 | ? | 14.6 | -5.2% | -0.2% | ? | ?
O=[N+]([O-])c1ccc(N2CCCCC2)cn1 | 7.6% | 3.6 | -160.0% | 2.5% | 12.9% | -2.1%
COc1ccc(N2CCN(C(=O)Cn3cnc4nc5c(cc4c3=O)CCCC5)CC2)cc1 | -25.1% | / | / | / | / | -5.2%
CC(C)(C)OC(=O)C[C@@H]1C/C=C\C[C@@H](CC(=O)N(CCO)Cc2ccccc2)C(=O)N2CCC[C@@H]2COC1=O | -26.0% | 3.2 | -3.0% | 4.0% | -10.7% | -39.7%
Cc1ccc(Cl)cc1N1CCN(C(=O)CCCCCn2c(=O)[nH]c3ccccc3c2=O)CC1 | 0.651µM* | / | / | ? | / | 0.731µM*
O=C(NCc1cnc2ccccn12)C1CCC(=O)N(Cc2ccccc2F)C1 (centres undefined) | 0.0% | -5.9 | -3.1% | 3.8% | -1.0% | -7.4%
SMILES | TDP1 cell noCPT | IL-1B inflam inh | SW480 rerep | Chronic BCR inh | MCF10A rereplic | DT40 TDP1 CPT
CC(C)c1ccc(-n2cccc2/C=C2/C(=N)N3C=CSC3=NC2=O)cc1 | ? | 0.7 | ? | 5.5% | 23.1µM* | ?
COc1ccc(-c2cc(N3CCN(CCO)CC3)n3nccc3n2)cc1 | -12.1% | -22.7 | / | / | / | -6.3%
O=C(NCCc1ccc(Cl)cc1)c1ccc(CS(=O)(=O)Cc2ccc(F)cc2)o1 | ? | / | / | ? | / | -20.7%
COc1cc(OC)cc(-n2nnnc2SCC(=O)N2CCCC2)c1 | -28.1% | 6.2 | -1.6% | 2.3% | 14.5% | -4.1%
CCc1cccc(NC(=O)CCS(=O)(=O)c2ccc(Br)cc2)c1 | 29.1µM* | 23.4 | ? | -2.0% | ? | 23.1µM*
CCCSc1ccc([C@H]2N[C@@](CC(C)C)(C(=O)OC)[C@H]3C(=O)N(C)C(=O)[C@@H]23)cc1 | ? | -21.4 | -12.8% | 4.7% | ? | ?
COc1ccc(CCNC(=O)/C(C#N)=C2\N=C(NC(=O)c3ccco3)c3ccccc32)cc1 | 16.4µM* | 9.4 | ? | -14.2% | ? | ?
COc1ccc(NC(=O)CN(C)C(=O)C(C)Oc2ccc(Br)cc2)cc1 (centres undefined) | -17.5% | -6.0 | -1.4% | -1.5% | 3.9% | -0.4%
COCCn1c(SCC(=O)Nc2ccc3c(c2)OCCO3)nc2c(c1=O)SC(C)C2 (centres undefined) | ? | -4.2 | -1.6% | ? | -5.5% | 14.6µM*
Cc1cc(NC(=O)COC(=O)c2ccc(S(=O)(=O)N3CCCc4ccccc43)cc2)no1 | 3.26µM* | 38.2 | 14.6µM* | ? | 9.2µM* | 3.66µM*
CSc1cccc(N2CC(C(=O)N(Cc3nnc(-c4ccccc4Cl)o3)C3CC3)CC2=O)c1 (centres undefined) | ? | -17.2 | 4.8% | -11.5% | 19.1% | -29.4%
O=C(C[n+]1ccc2ccccc2c1)Nc1cc(C(F)(F)F)ccc1Cl | ? | -58.4* | ? | 6.3% | -2.6% | 20.6µM*
COc1cccc(-c2nn(C)c3sc(C(=O)NCc4ccc(C)o4)cc23)c1 | 23.1µM* | 0.0 | ? | ? | ? | ?

Screening results (PubChem BioAssay)
